# This excerpt belongs to a sample that is enriched for hits.
# JMJD2E inh: qHTS Assay for Inhibitors of Human Jumonji Domain Containing 2E (JMJD2E). Lysine-specific demethylase 4E (Homo sapiens), B2RXH2. JMJD2E catalytic domain, FDH-coupled NADH fluorescence (FDH is formaldehyde dehydrogenase). Potency, µM (titrated, usually from 57.1 µM), inactives show top-dose activity change, negative = inhibition, actives largely listed as inhibitors. hit rate 1.6% among 230,000; active = well fitted inhibition curve with a large enough effect, not every such curve was filed as active; inconclusive = small, poorly fitted or top-dose-only effect, or another doubt; inactive = no such curve, though single readings can be large or run the other way;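 note: 0% = wells with enzyme and -100% = buffer wells without enzyme; nearly all actives have a fitted effect of over 50% in size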
# RECQ1 inh: qHTS Assay for Inhibitors of RecQ-Like Dna Helicase 1 (RECQ1); ATP-dependent DNA helicase Q1 (Homo sapiens), P46063; RECQ1 DNA unwinding, red fluorescence kinetic read; Potency, µM (titrated, usually from 57.3 µM), inactives show at the top dose activity, negative = inhibition, actives largely listed as inhibitors; hit rate 0.54% among 240,000; AID 2549, 2010;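 note: plate controls were vehicle for no effect and no enzyme for full effect; nearly all actives have a fitted effect of over 30% in size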
#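 RECQ1T1 50 nM; forked duplex (20 bp + 30-nt ss tails) 200 nM, ATP 2 mM final; pH 8.0, 2 mM MgCl2, 2.5 ug/ml poly(dI-dC); 15 min compound preincubation; discontinuous kinetic read over 2 h at RT.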
# GCN5L2 inh: qHTS Assay for Inhibitors of GCN5L2 | Histone acetyltransferase KAT2A (Homo sapiens), Q92830 | GCN5L2 HAT assay, ThioGlo1 CoA-SH fluorescence | Potency, µM (top dose mostly 58.9 µM), without a hit: at the top dose activity change, negative = inhibition, most hits filed as inhibitors | hit rate 0.21% among 390,000
# Target sequence (Q92830 whole entry, looked up): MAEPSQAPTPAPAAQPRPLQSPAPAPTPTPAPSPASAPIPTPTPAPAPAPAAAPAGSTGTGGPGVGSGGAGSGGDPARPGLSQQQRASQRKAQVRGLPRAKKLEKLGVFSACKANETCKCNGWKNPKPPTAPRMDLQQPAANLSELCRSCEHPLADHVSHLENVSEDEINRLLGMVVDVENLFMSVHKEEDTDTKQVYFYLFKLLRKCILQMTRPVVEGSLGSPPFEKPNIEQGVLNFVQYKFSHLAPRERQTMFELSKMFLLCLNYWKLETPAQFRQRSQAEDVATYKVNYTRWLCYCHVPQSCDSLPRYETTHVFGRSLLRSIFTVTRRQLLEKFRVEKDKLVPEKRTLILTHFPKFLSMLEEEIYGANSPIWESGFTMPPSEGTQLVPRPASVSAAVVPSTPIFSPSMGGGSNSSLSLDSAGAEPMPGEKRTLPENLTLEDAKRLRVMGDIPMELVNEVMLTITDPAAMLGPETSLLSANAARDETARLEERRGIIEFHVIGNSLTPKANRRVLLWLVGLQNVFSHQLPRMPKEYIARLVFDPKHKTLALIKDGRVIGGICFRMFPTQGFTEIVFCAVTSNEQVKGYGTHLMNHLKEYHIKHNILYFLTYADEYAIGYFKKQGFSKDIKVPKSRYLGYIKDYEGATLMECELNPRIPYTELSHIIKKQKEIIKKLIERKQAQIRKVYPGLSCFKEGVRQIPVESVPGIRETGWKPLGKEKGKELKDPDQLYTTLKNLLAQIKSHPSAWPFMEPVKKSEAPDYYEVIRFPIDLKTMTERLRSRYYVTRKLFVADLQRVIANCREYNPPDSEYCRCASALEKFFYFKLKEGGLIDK
#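 Compounds, pin-transferred from DMSO stocks, meet 20nM GCN5L2 for 15 min before the reaction begins with H3(1-25) peptide (75uM) and acetyl-CoA (70uM). Thiol-reactive ThioGlo1 reports CoA release over 20 min at room temperature.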
# TDP1 block: qHTS Assay for Inhibitors of Tyrosyl-DNA Phosphodiesterase (TDP1); Tyrosyl-DNA phosphodiesterase 1 (Homo sapiens), Q9NUW8; recombinant TDP1, AlphaScreen DNA substrate cleavage; Potency, µM (highest dose often 130 µM), for the others: at the highest dose activity change, negative = inhibition, hits mostly inhibitors; hit rate 0.28% among 350,000; note: nearly all actives have a fitted effect of over 40% in size
#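 Recombinant human Tdp1 (E. coli-expressed, 1 nM final) preincubated with compounds 15 min at room temperature, then 5'-biotin/3'-phosphotyrosine-FITC DNA substrate (15 nM final) added for 5 min. AlphaScreen beads (10 ug/ml final) added 10 min; cleavage lowers signal.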
# BLM helicase inh: qHTS Assay for Inhibitors of Bloom's syndrome helicase (BLM); recombinant BLM DNA unwinding, fluorescence dequenching; Potency, µM (titrated, usually from 56.1 µM), for the others: top-dose activity change, negative = inhibition, hits mostly inhibitors; hit rate 0.2% among 350,000;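 note: plate controls were vehicle for no effect and no enzyme for full effect; nearly all actives have a fitted effect of over 35% in size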
# APE1 inh-1: qHTS Assay for Inhibitors of the Human Apurinic/apyrimidinic Endonuclease 1 (APE1). Potency, µM (series often up to 65.8 µM), without a hit: top-dose activity change, negative = inhibition, actives largely listed as inhibitors. hit rate 0.35% among 350,000. AID 2517, 2012. recombinant APE1, TAMRA/BHQ-2 abasic DNA cleavage fluorescence;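 note: plate controls were vehicle for no effect and reference inhibitor for full effect; nearly all actives have a fitted effect of over 55% in size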
#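 Enzyme (0.75 nM final) and test compound are incubated 15 min at room temperature before adding 50 nM quenched THF abasic-site duplex. Cleavage dequenches TAMRA, followed at 525/598 nm over three reads one minute apart.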
# DNA dye displace: Counterscreen for APE1 Inhibitors: Fluorescent Dye Displacement Assay; shares compounds with APE1 inh-1; DNA fluorescent dye displacement counterscreen, fluorescence; Potency, µM (highest dose often 28.5 µM), for inactives: at the highest dose activity change, negative = inhibition, hits mostly inhibitors; hit rate 7% among 480;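 note: loss of thiazole orange fluorescence as the dye is displaced from duplex DNA; 0% = ThO with dsDNA and no compound and -100% = ThO without dsDNA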
# EndoIV counter: Counterscreen for APE1 Inhibitors: qHTS Assay for Inhibitors of Endonuclease IV. shares compounds with APE1 inh-1. E. coli Endo IV, fluorogenic AP-site DNA cleavage. hit rate 4% among 560. AID 2565, 2010. Potency, µM (doses to about 27.1 µM), inactives show top-dose activity change, negative = inhibition, hits mostly inhibitors;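 note: plate controls were uninhibited enzyme wells for no effect and no enzyme buffer wells for full effect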
# APE1 inh-2: Confirmation qHTS Assay for Inhibitors of the Human Apurinic/apyrimidinic Endonuclease 1 (APE1); shares compounds with APE1 inh-1; purified APE1, fluorogenic abasic-site DNA cleavage; Potency, µM (top dose mostly 57.1 µM), for the others: at the highest dose activity change, negative = inhibition, hits mostly inhibitors; hit rate 44% among 750; AID 2572, 2010; note: nearly all actives have a fitted effect of over 30% in size
# APE1 FP inh: qHTS FP-Based Assay for Inhibitors of the Human Apurinic/apyrimidinic Endonuclease 1 (APE1); shares compounds with APE1 inh-1; APE1 binding to TAMRA-labelled double-stranded DNA, fluorescence polarization displacement; Potency, µM (doses to about 28.5 µM), for inactives: at the top dose activity, negative = inhibition, most hits filed as inhibitors; hit rate 7% among 480; AID 2573, 2010
# Active calls of the source: *; i = inactive; ? = inconclusive; · = no result given; [ ] = dose if it differs, or a comment. Unless noted, calls come from the whole dose curve; as a rule, active = well fitted curve in the direction sought with a large enough effect; inconclusive = small, poorly fitted or top-dose-only effect, or another doubt; inactive = no such curve, though single readings can be large; an effect the other way counts as inactive or inconclusive. Unless noted, % is set by controls: 0 for no effect and ±100 for the full control effect; potency is the fitted concentration of half-maximal effect.
SMILES,JMJD2E inh,RECQ1 inh,GCN5L2 inh,TDP1 block,BLM helicase inh,APE1 inh-1,EndoIV counter,APE1 inh-2,others
CC(C)NC(=O)/C(=C\c1cccc([N+](=O)[O-])c1)NC(=O)c1ccccc1,12.9%,i,?,7.3%,-2.3%,12.0%,·,·,
Cc1c(O)cc2c(c1O)C(=O)CC(c1ccc(O)cc1)O2 (stereo unspecified),-16.3%,25.1µM*,-0.2%,-7.7%,-24.6%,1.58µM*,-2.6%,4.47µM*,DNA dye displace=-11.4%;APE1 FP inh=?
Cc1ccc(NC(=O)CN2C(=O)S/C(=C\c3ccc(-c4cccc(C(=O)O)c4C)o3)C2=O)cc1,?,?,5.2%,·,0.5%,?,·,39.8µM*,
Cc1ccc(C(=O)O)cc1-c1ccc(/C=C2\SC(=O)N(CC(=O)Nc3ccccc3)C2=O)o1,?,-17.2%,-17.0%,39.8µM*,-6.0%,?,·,39.8µM*,
COCc1cc(O)c(O)c(O)c1-c1c(COC)cc(O)c(O)c1O,·,1µM*,-0.3%,·,-2.5%,0.178µM*,144.4%[57.1 µM],0.316µM*,DNA dye displace=6.5%[57.1 µM];APE1 FP inh=6.4%[57.1 µM]
C=CCN1CC(C(=O)N(CCCN(C)C)C(=O)NCC)CC2c3cccc4[nH]cc(c34)CC21 (stereo unspecified),·,-12.8%,1.3%,6.2%,0.0%,·,·,·,
COc1ccc(Cc2nnc(N/N=C/c3ccc(Br)cc3)[nH]c2=O)cc1OC,7.6%,-3.3%,0.5%,2.6%,-5.2%,1.9%,·,·,
C=C1C(n2cnc3c(=O)[nH]c(N)nc32)C[C@H](O)[C@H]1CO (stereo partly specified),·,·,-8.0%,·,-0.3%,·,·,·,
COc1ccc(NC(=O)CCCn2nc(C)c3sc4ccccc4c3c2=O)cc1,·,·,-19.6%,8.6%,-3.8%,·,·,·,
O=C(CSc1nccn1Cc1ccccc1)Nc1ccccc1,·,·,-4.7%,6.5%,-0.9%,-4.4%,·,·,
COc1ccc2c(c1)cc(C(O)c1ccccn1)n2S(=O)(=O)c1ccccc1 (stereo unspecified),-11.7%,-13.2%,-4.6%,6.3%,-2.7%,?,·,·,

# Screening results as filed in PubChem.
